A selection: hits, their analogues and other compounds. The true share with any hit is near 6.6%.
NR3A LBD binder: NR3A (human) ligand-binding domain modulation; NR3A LBD differential scanning fluorimetry, Tm shift; 0% = protein alone, 100% = glycine-bound protein; Tm shift relative to glycine control, % at 25 µM; 340,000 tested, 2.5% active; AID 1259313;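 active = melting temperature shift of at least 10% of the positive control shift, at one fixed dose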
CSC inhib: cancer stem cell inhibition | inhibition, % at 7.5 µM | cancer stem cell-like cells viability, luminescence | 300,000 tested, 1.1% active | AID 2717; in the data active = inhibition above about 75%; inconclusive = no clear call, values can overlap the other calls; tested in HMLE shEcad cells
Mdm2-MdmX inh: disrupts the human Mdm2-MdmX interaction. SaOS-2 split-luciferase Mdm2/MdmX complementation, luminescence. inhibition, % at 8 µM. 330,000 tested, 3% active. AID 485346;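 active = inhibition of at least 50% at 8 µM in the primary screen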
MPTP block: inhibitors of mitochondrial permeability transition pore. isolated mouse mitochondria, Ca2+ swelling absorbance, 30 min. 360,000 tested, 1.4% active. inhibition, % at 10 µM;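 active = inhibition of 50% or more, scaled per plate between neutral and stimulator controls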;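 note: 0% = DMSO wells given calcium and 100% = 1 mM EGTA wells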
Beta apoptosis: blocks beta cell apoptosis. 300,000 tested, 0.8% active. protection from apoptosis, % (test concentration not listed). AID 435005. INS-1E cytokine-induced death, ATP luminescence, 48 h; percent of positive-control rescue, neutral wells zero;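 active = Every replicate reaches about 75%, or at least half do and their mean reaches it too, limit read from the data; inconclusive = At least half of replicates reach the limit but their mean does not; inactive = Under half of replicates reach the limit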;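 note: 0% = cytokine-treated negative control wells and 100% = positive control rescue; higher means more ATP so stronger rescue from cytokine killing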
Gli-Sufu antag: antagonists of Gli-Sufu signaling; Sufu-KO-LIGHT fibroblasts, Gli luciferase reporter luminescence; 340,000 tested, 0.74% active; AID 588413; inhibition, % at 5 µM;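 active = inhibition above about 55%, limit read from the data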;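 note: 0% = DMSO-treated cells and 100% = wells with medium but no cells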
Mdm2-MdmX conf: human Mdm2/MdmX binding inhibition, confirmed. shares compounds with Mdm2-MdmX inh. luminescent assay. inhibition, % at 8 µM. 10,000 tested, 55% active. AID 489028; in the data active = inhibition above about 40%
Full FLuc ctr: full-length luciferase inhibition in Mdm2/MdmX counter-screen; shares compounds with Mdm2-MdmX inh; SaOS-2 full-length luciferase counterscreen, luminescence; inhibition, % at 8 µM; 6,200 tested, 77% active; AID 504607;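 active = mean inhibition at 8 µM reaching about 37%, which flags the compound as non-specific, limit read from the data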;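 note: p53-null SaOS-2 cells with luciferase driven by a doxycycline-inducible promoter; compound on cells about two nights before reading with doxycycline added after day one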
Numbers without * were called inactive; ? = inconclusive; / = not tested or not shown.

SMILES | NR3A LBD binder | CSC inhib | Mdm2-MdmX inh | MPTP block | Beta apoptosis | Gli-Sufu antag | Mdm2-MdmX conf | Full FLuc ctr
COc1cccc2c1C(=O)c1c(O)c3c(c(O)c1C2=O)C[C@](O)(C(C)=O)C[C@H]3O[C@@H]1C[C@@H](N)[C@@H](O)[C@@H](C)O1 | -4 | 74 | 100* | 3 | 44 | 56* | 100* | -1
CCN(CC)CCNC(=O)c1ccc(NC(=O)c2ccc(C(=O)c3ccccc3)cc2)cc1 | -2 | 2 | 44 | 7 | 0 | 12 | / | /
O=C1c2ccccc2OC2(C=Cc3ccccc3O2)N1Cc1ccccc1 (stereo not given) | 0 | / | 54* | -5 | 14 | 9 | 48* | 40*
O=C(/C=C/c1ccc(S(=O)(=O)N2CCOCC2)cc1)NCc1ccccc1 | -3 | 22 | -23 | 2 | 0 | -6 | / | /
Cc1ccccc1-c1nnc(NC(=O)CSc2nc3ccccc3s2)s1 | -1 | 7 | -1 | 2 | 0 | -9 | / | /
C=CCn1c(=NC(=O)c2sc3ccccc3c2Cl)sc2cc(S(N)(=O)=O)ccc21 | 16* | 7 | 68* | 4 | 6 | 7 | 35 | /
Cc1ccc(-c2cc3nc(C)cc(N4CCN(C(=O)c5ccoc5)CC4)n3n2)cc1 | / | / | / | 0 | / | / | / | /
CCOC(=O)CCS(=O)(=O)c1nc(-c2ccccc2)cc(C(F)(F)F)n1 | 1 | 100* | 100* | -1 | 31 | -12 | 100* | 51*
C=CCc1cccc(/C=N/NC(=O)c2ccc3nc[nH]c3c2)c1O | 11* | 94* | 67* | -1 | 84* | -15 | 52* | 26
COc1ccc(C(=O)COC(=O)COc2cc(C)cc(C)c2)cc1 | 2 | -14 | 11 | 0 | -3 | -4 | / | /
O=C(/C=C/c1cccc([N+](=O)[O-])c1)Nc1ccc(NC(=O)c2cccs2)cc1 | 25* | -7 | 85* | 2 | -3 | 0 | 3 | /
C=CCn1c(SCC(=O)Nc2ccccc2)nc2scc(-c3cccs3)c2c1=O | 0 | -10 | 6 | 0 | -1 | -16 | / | /
CC(C)c1nc(NCCO)c(C#N)c2c1CCCC2 | -1 | -8 | 53* | 1 | -9 | -7 | 57* | 35
COc1ccc2cc(CN(CC3CCCO3)C(=O)Nc3ccccc3OC)c(=O)[nH]c2c1 (stereo not given) | 0 | 47 | 59* | 1 | 11 | 0 | 53* | 63*
CCOC(=O)c1c(NC(=O)CCS(=O)(=O)c2ccccc2)sc2c1CC(C)(C)NC2(C)C | 0 | -3 | 14 | 1 | 0 | 11 | / | /
CCc1ccnc(NS(=O)(=O)c2ccc3c(c2)CCO3)c1 | 1 | 1 | 15 | 1 | -3 | -3 | / | /
CN(Cc1ccccc1)C(=O)c1cc2ccccc2o1 | -2 | -2 | 9 | 2 | -12 | -21 | / | /
O=C(COc1ccc(F)c(Cl)c1)N1CCCCCCC1 | 0 | -7 | 13 | 1 | -4 | -16 | / | /
COc1cc2c(cc1OC)C(c1cccs1)N(C(=O)c1cccnc1)CC2 (stereo not given) | 0 | 2 | 56* | -2 | 8 | 4 | 58* | 73*
C/C(=N\NC(=O)c1cc(-c2cccnc2)nc2ccccc12)c1ccc(O)cc1O | 4 | 100* | 66* | 2 | 90* | 24 | 80* | 23
COc1cc2c(cc1OC)C1(C)N(CC2)C(C(C)=O)=NN1c1ccc(Cl)cc1 (stereo not given) | -1 | 5 | -18 | 1 | 1 | 7 | / | /
Cc1ccc2nc(NNC(=O)c3ccc(S(=O)(=O)N4CCc5ccccc5C4)cc3)sc2c1 | 4 | 102* | 74* | 14 | 98* | -33 | 88* | 63*
CC(C)Cn1c(N)c(C(=O)COC(=O)C2CCCCC2)c(=O)n(C)c1=O | 0 | -13 | 12 | 1 | -2 | 7 | / | /
CCCC1CCC(C(=O)n2nc(N)c3cc4ccc(OC)cc4nc32)CC1 (stereo not given) | -1 | -23 | 35 | 2 | -21 | -36 | / | /
O=C(NC1CCCC1)c1cnn2c(C(F)(F)F)cc(-c3ccc4c(c3)OCO4)nc12 | -4 | 31 | 62* | 8 | / | 20 | 23 | /
SMILES | NR3A LBD binder | CSC inhib | Mdm2-MdmX inh | MPTP block | Beta apoptosis | Gli-Sufu antag | Mdm2-MdmX conf | Full FLuc ctr
Cc1ccccc1C(=O)N1CCN(c2ccc(NC(=O)c3ccc([N+](=O)[O-])o3)cc2)CC1 | -1 | 91* | 72* | 1 | 22 | 29 | 76* | 90*
CCOc1cc(CNC2CCCC2)cc(Cl)c1OCc1ccc(F)cc1 | -4 | 44 | 58* | 2 | 18 | 10 | 44* | 80*
COc1ccc(S(=O)(=O)N2C[C@@H](O)COC[C@@H]3O[C@H](CC(=O)NCCCN4CCOCC4)CC[C@H]32)cc1 | / | / | / | -1 | / | / | / | /
COC(=O)c1cccc2c1-c1ccccc1/C2=N/O | -9 | -10 | 84* | 1 | -7 | -4 | 76* | 37*
CC(=O)C[C@@H](O)CC(=O)[C@@H]1OC(=O)[C@@H](C)C/C=C\Cc2ccccc21 | 1 | / | 26 | 0 | 0 | -19 | / | /
O=C(CNC(=O)c1cccc(S(=O)(=O)N2CCc3ccccc32)c1)Nc1ccc(F)c(F)c1F | 5 | / | 81* | -1 | / | -3 | 84* | 62*
CN(C)CCCN(C(=O)c1ccc(S(=O)(=O)N(C)Cc2ccccc2)cc1)c1nc2cc3c(cc2s1)OCO3 | -13 | 7 | 57* | -1 | 114* | 30 | 31 | /
CC12CC(c3ccccc3O1)N(C(=O)c1ccco1)C(=S)N2c1ccc(F)cc1 (stereo not given) | 2 | 14 | 51* | 0 | -1 | 5 | 30 | /
Cc1cc(C)c2nc(NC(=O)c3ccc([N+](=O)[O-])o3)sc2c1 | -1 | -11 | 32 | 3 | / | -12 | / | /
COC(=O)c1ccc2c(=O)n(Cc3ccc(C(=O)NCCCN4CCC(C)CC4)cc3)c(=S)[nH]c2c1 | 0 | -1 | -6 | -1 | 2 | 5 | / | /
Cc1ccc(-n2cccc2C(=S)N=P(N(C)C)(N(C)C)N(C)C)cc1 | 1 | -3 | 72* | 1 | 102* | 26 | 50* | 51*
CCc1ccc(OCc2cccc(C(=O)N/N=C\c3cnn(C)c3C)c2)cc1 | 4 | / | 8 | -1 | / | -73 | / | /
COc1ccc(C(CCNCc2ccc(F)cc2)c2ccc(F)cc2)cc1 (stereo not given) | -1 | 50 | 76* | 4 | 7 | 15 | 34 | 90*
CCC(=O)N1CCCC(C(=O)NS(=O)(=O)c2cc(C)c(Cl)cc2C)CC1 (stereo not given) | / | / | / | 2 | / | / | / | /
CC(C)(C)c1ccc(CS(=O)(=O)CC2(O)CCN(C(=O)c3cccc(C(F)(F)F)c3)CC2)cc1 | 1 | -7 | 61* | 4 | / | -3 | 1 | /
N#CC1=C(N)NC(SCC(=O)c2ccc(Cl)cc2)=C(C#N)C12CCCC2 | 6 | 29 | 13 | 30 | 8 | 6 | / | /
CN1CCN(c2ncnc3scc(-c4ccccc4Cl)c23)CC1 | 0 | -14 | 70* | 0 | -21 | -10 | 79* | 29
